Our source for the outcome and AC50 values is PubChem BioAssay (EPA / NIEHS).

Each structure is given as a SMILES string. Several values for one entry are separate records, joined by “and”; a condition that tells them apart may be missing. Equal entries are not always repeated. More than one record can exist for a structure, and the calls need not agree. Activity calls are given as the source filed them. The calls were made as follows: active = hit-call score of the fitted dose curve at least 0.9, where 1 is the maximum; inactive = score below 0.9.

Read-out in assay [1]: Human Leukocyte Antigen - DR isotype (HLADR), HLA-DRA (gene 3122)
The assay can be described thus: BSK_BE3C_HLADR: BioMAP Diversity Plus: BE3C Assay for Human Leukocyte Antigen - DR isotype (HLADR) Biomarker Activity (AID 2283032). To be noted: primary human bronchial epithelial cells; actives raise or lower the signal. The gist of the method:
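ELISA read-out of HLA-DR on human lung bronchial epithelial primary cells, measured 24 h post-dosing. Both increases and decreases were scored relative to DMSO vehicle.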

Read-out in assay [2]: Vascular cell adhesion molecule 1 (VCAM1), VCAM1 (gene 7412)
The assay can be described thus: BSK_4H_VCAM1: BioMAP Diversity Plus: 4H Assay for Vascular cell adhesion molecule 1 (VCAM1) Biomarker Activity (AID 2283033).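 As to outcome: cell-surface VCAM-1 protein measured by ELISA.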 To be noted: primary human endothelial cells (HUVEC); actives raise or lower the signal. The gist of the method: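 ELISA read-out of VCAM-1 on human umbilical vein endothelium 24 hours after chemical dosing; gain or loss of signal was fitted relative to DMSO, with sulforhodamine B staining of parallel cultures flagging overt cytotoxicity.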

Read-out in assay [3]: Interferon-gamma inducible Protein 10 (IP10), CXCL10 (gene 3627)
The assay can be described thus: BSK_BE3C_IP10: BioMAP Diversity Plus: BE3C Assay for Interferon-gamma inducible Protein 10 (IP10) Biomarker Activity (AID 2283034). To be noted: primary human bronchial epithelial cells; actives raise or lower the signal. The gist of the method: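 Chemical is dosed onto human lung bronchial epithelial primary cells, cultures are incubated 24 h, and IP-10 is then quantified by ELISA. Gain or loss of signal is fitted in both directions relative to DMSO.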

Read-out in assay [4]: Monokine induced gamma interferon (MIG), CXCL9 (gene 4283)
The assay can be described thus: BSK_BE3C_MIG: BioMAP Diversity Plus: BE3C Assay for Monokine induced gamma interferon (MIG) Biomarker Activity (AID 2283035). Conditions: primary human bronchial epithelial cells; actives raise or lower the signal. The gist of the method: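 ELISA read-out of MIG in human lung bronchial epithelial primary cultures, 24 h post-dosing. Bidirectional curve fit vs DMSO baseline.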

Read-out in assay [5]: Transforming growth factor beta 1 (TGFb1), TGFB1 (gene 7040)
The assay can be described thus: BSK_BE3C_TGFb1: BioMAP Diversity Plus: BE3C Assay for Transforming growth factor beta 1 (TGFb1) Biomarker Activity (AID 2283036;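 as to outcome: TGF-b1 protein level measured by ELISA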). Conditions: primary human bronchial epithelial cells; actives raise or lower the signal. The gist of the method:
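Primary human lung bronchial epithelial cells; compound exposure 24 h; TGF-b1 by ELISA; bidirectional fit, DMSO baseline. Parallel SRB total-protein staining for cytotoxicity.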

Read-out in assay [6]: Plasminogen activator inhibitor-1 (PAI1), SERPINE1 (gene 5054)
Description: BSK_BE3C_PAI1: BioMAP Diversity Plus: BE3C Assay for Plasminogen activator inhibitor-1 (PAI1) Biomarker Activity (AID 2283037). To be noted: primary human bronchial epithelial cells; actives raise or lower the signal. The gist of the method: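 Primary human lung bronchial epithelial cells; chemical dosing; 24 h; PAI-1 measured by ELISA; bidirectional fit referenced to DMSO as negative control.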

Read-out in assay [7]: urokinase plasminogen activator (uPA), PLAU (gene 5328)
Description: BSK_BE3C_uPA: BioMAP Diversity Plus: BE3C Assay for urokinase plasminogen activator (uPA) Biomarker Activity (AID 2283038).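 As to outcome: uPA protein level quantified by ELISA in cell cultures; uPA read one day after compound addition.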 To be noted: primary human bronchial epithelial cells; actives raise or lower the signal. The gist of the method: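 Primary human bronchial epithelial cells, uPA measured by ELISA 24 h after dosing. Bidirectional change relative to DMSO; cytotoxicity checked in parallel cultures by sulforhodamine B total-protein staining.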

Read-out in assay [8]: Urokinase-type plasminogen activator receptor (uPAR), PLAUR (gene 5329)
The assay can be described thus: BSK_BE3C_uPAR: BioMAP Diversity Plus: BE3C Assay for Urokinase-type plasminogen activator receptor (uPAR) Biomarker Activity (AID 2283039).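 As to outcome: uPAR protein level measured by ELISA on the cells; cells exposed to compound for one day before measurement.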 To be noted: primary human bronchial epithelial cells; actives raise or lower the signal. The gist of the method:
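Human bronchial epithelial primary cells; chemical exposure 24 h; uPAR by ELISA; bidirectional fit vs DMSO control.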

Read-out in assay [9]: Interleukin-6 (IL6), IL6 (gene 3569)
The assay can be described thus: BSK_CASM3C_IL6: BioMAP Diversity Plus: CASM3C Assay for Interleukin-6 (IL6) Biomarker Activity for (AID 2283040). To be noted: primary human coronary artery smooth muscle cells; actives raise or lower the signal.

Read-out in assay [10]: Tissue plasminogen activator (tPA), PLAT (gene 5327)
Description: BSK_BE3C_tPA: BioMAP Diversity Plus: BE3C Assay for Tissue plasminogen activator (tPA) Biomarker Activity (AID 2283041).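 As to outcome: tPA level quantified by ELISA one day after compound addition.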 Conditions: primary human bronchial epithelial cells; actives raise or lower the signal. The gist of the method: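 Primary human lung bronchial epithelial cultures receive test chemical; after 24 h, tPA is quantified by ELISA, and gain or loss of signal is fitted bidirectionally relative to DMSO baseline.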

Turning to `CC(O)CO` (stereo unspecified), the result in assay [1], in [2], in [3], in [4], in [5] and in [6] was inactive. The result in assay [7], in assay [8], in assay [9] and in assay [10] was inactive.
Regarding `OCCC(F)(F)C(F)(F)C(F)(F)C(F)(F)C(F)(F)C(F)(F)C(F)(F)C(F)(F)F`, the AC50 (usually the midpoint of the concentration-response curve, whichever way the signal moves) in assay [1] is 18.3 µM (active) and 24.1 µM (active); in assay [2] it was 41.3 µM (active) and 22.7 µM (active); in assay [3], 12.7 µM (active) and 17.9 µM (active); in [6], 16.7 µM (active) and 24.8 µM (active); in assay [8], 20.9 µM (active) and 22.9 µM (active); in assay [10], 11.6 µM (active) and 14 µM (active). Moreover, the result in [1], in [2], in assay [3], in assay [5], in assay [6] and in assay [8] was inactive. Further, the outcome in [9] and in assay [10] was inactive.
In the case of `N#C[C@@H]1CC(F)(F)CN1C(=O)CNC1CC2CCC(C1)N2c1ncccn1` (stereo partly specified), the result in assay [1], in assay [2], in [3], in assay [5], in assay [6] and in assay [7] was inactive. Also, the result in [8], in assay [9] and in assay [10] was inactive.
Consider `CC(C)(C)CC(C)(C)c1ccc(O)c(-n2nc3ccccc3n2)c1`, for which the outcome in [1], in assay [2], in assay [3], in assay [5], in assay [6] and in assay [7] was inactive. In addition, the outcome in assay [8], in [9] and in [10] was inactive.
Consider `ClC1=C(Cl)C(Cl)(Cl)C(Cl)=C1Cl`, for which the AC50 in assay [1] was 6.39 µM (active); in assay [2] it was 6.5 µM (active); in assay [3], 6.61 µM (active); in [5] it was 5.53 µM (active); in [6] it was 5.25 µM (active); in assay [7], 7.28 µM (active). In addition, the AC50 in assay [8] was 8.37 µM (active); in assay [9], 5.48 µM (active); in [10] it was 6.77 µM (active).
In the case of `CCC(=C(c1ccc(O)cc1)c1ccc(OCCN(C)C)cc1)c1ccccc1`, the AC50 is 8.64 µM (active) in assay [1]; 10.3 µM (active) in [2]; 8.38 µM (active) in [3]; 9.95 µM (active) in assay [4]; 9.79 µM (active) in [5]; 12 µM (active) in [6]. Moreover, the AC50 in [8] is 9.55 µM (active); in [9], 24.6 µM (active); in [10], 8.8 µM (active).
Take `CCCCCCCCCCCCN1CCCC1=O`: the AC50 in assay [1] was 26.2 µM (active); in assay [2], 34.2 µM (active); in assay [3], 30.6 µM (active); in assay [4], 35.2 µM (active); in assay [5] it was 20 µM (active); in assay [6], 31.8 µM (active). The AC50 was 32.4 µM (active) in assay [8] and 15.4 µM (active) in assay [10]. In assay [9], the result was inactive.
`C#C[C@]1(O)CC[C@H]2[C@@H]3CCC4=CC(=O)CC[C@@H]4[C@H]3CC[C@@]21C`: the outcome in assay [1], in assay [2], in [3], in assay [4], in assay [5] and in [6] was inactive. Moreover, the result in assay [8], in assay [9] and in assay [10] was inactive.
Consider `NCC(F)(F)C(F)(F)C(F)(F)C(F)(F)C(F)(F)C(F)(F)C(F)(F)F`, for which the outcome in assay [1], in assay [2], in [3], in assay [4], in assay [6] and in [7] was inactive. The outcome in assay [8], in assay [9] and in [10] was inactive.
Consider `Oc1cccc(O)c1`, for which the result in assay [1], in assay [2], in assay [3], in assay [4], in assay [5] and in [6] was inactive. The outcome in assay [8], in assay [9] and in [10] was inactive.
`CCCCCCCCCCCCc1ccccc1S(=O)(=O)O`: the AC50 in assay [1] was 8.12 µM (active); in [3] it was 6.21 µM (active); in [4], 30.1 µM (active); in assay [5], 8.96 µM (active); in [6], 8.94 µM (active); in [7], 13.9 µM (active). The AC50 in assay [8] is 14.2 µM (active); in [10], 6.79 µM (active). For the same compound, the outcome in assay [2] and in assay [9] was inactive.
For the compound `CN(C)C=O`, the outcome in assay [1], in [2], in assay [3], in assay [4], in assay [5] and in [6] was inactive. The result in assay [8], in assay [9] and in [10] was inactive.
For the compound `CC(C)CCCCCCOC(=O)CCCCC(=O)OCCCCCCC(C)C`, the outcome in [1], in [2], in [3], in [4], in assay [5] and in assay [6] was inactive. The result in assay [8], in assay [9] and in assay [10] was inactive.
For the compound `Cc1cc(CCN2CCN(c3nsc4ccccc34)CC2)cc2c1NC(=O)CC2(C)C`, the AC50 was 28.9 µM (active) in assay [1]; 22.3 µM (active) in assay [2]; 30.4 µM (active) in [3]; 34.4 µM (active) in assay [4]; 27.2 µM (active) in assay [5]; 32.6 µM (active) in assay [6]. In addition, the AC50 in [8] was 31.2 µM (active); in assay [10] it was 25.8 µM (active).
Turning to `CC(=O)CC(C)(C)O`, the outcome in assay [1], in [2], in [3], in [4], in assay [5] and in assay [6] was inactive. For the same compound, the result in [8], in assay [9] and in assay [10] was inactive.
